This is a sample that favours compounds with a hit; in the whole collection about 10% have one here.
FLuc inh = Firefly luciferase inhibition profiling of diverse chemical library using quantitative high-throughput screening; Luciferin 4-monooxygenase (Photinus pyralis), P08659; purified P. pyralis luciferase, luminescence, biochemical; Potency, µM (titrated, usually from 115 µM), usual class: inhibitors; 76,000 tested, 2.5% active; AID 1347043, 2019; note: nearly all actives have a fitted effect of over 65% in size
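Purified 10nM P. pyralis luciferase with 10uM D-luciferin and 10uM ATP in 50mM Tris acetate pH 7.5, 10mM Mg acetate, 0.01% Tween-20, 0.05% BSA. qHTS titration; luminescence read by CCD imager.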
3T3 cytotox = Cytotoxic Profiling in NIH 3T3 Cell Line of Diverse Libraries Using Quantitative High-Throughput Screening | AID 1345082, 2018 | Potency, µM (top dose mostly 96.7 µM), hits mostly inhibitors | 94,000 tested, 4.3% active | NIH 3T3 viability, CellTiter-Glo ATP luminescence, 48-72 h; note: nearly all actives have a fitted effect of over 55% in size
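Viability of NIH 3T3 cells after 48 or 72 hr compound treatment at 37 °C was assessed by CellTiter-Glo, with luminescence imaged following a 10 min room-temperature step.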
HEK cytotox = Cytotoxic Profiling in HEK 293 Cell Line of Diverse Libraries Using Quantitative High-Throughput Screening | HEK 293 viability, ATP luminescence (CellTiter-Glo), 48-72 h | Potency, µM (series often up to 115 µM), usual class: inhibitors | 94,000 tested, 6.6% active; note: nearly all actives have a fitted effect of over 60% in size
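Pintool-delivered compounds were incubated with HEK 293 cells (250 cells/well) at 37 degree Celsius for 48 or 72 hr. ATP-dependent luminescence (CellTiter-Glo) then reported remaining viable cells.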
GPT2 inh = Primary qHTS assay for inhibitors of Glutamate pyruvate transaminase 2 (GPT2); Recombinant GPT2, coupled pyruvate oxidase/HRP Amplex Red fluorescence; 100,000 tested, 0.25% active; Potency, µM (highest dose often 57.7 µM), usual class: inhibitors; AID 1671188, 2021; note: nearly all actives have a fitted effect of over 60% in size
Target sequence (Q8TD30 whole entry, looked up): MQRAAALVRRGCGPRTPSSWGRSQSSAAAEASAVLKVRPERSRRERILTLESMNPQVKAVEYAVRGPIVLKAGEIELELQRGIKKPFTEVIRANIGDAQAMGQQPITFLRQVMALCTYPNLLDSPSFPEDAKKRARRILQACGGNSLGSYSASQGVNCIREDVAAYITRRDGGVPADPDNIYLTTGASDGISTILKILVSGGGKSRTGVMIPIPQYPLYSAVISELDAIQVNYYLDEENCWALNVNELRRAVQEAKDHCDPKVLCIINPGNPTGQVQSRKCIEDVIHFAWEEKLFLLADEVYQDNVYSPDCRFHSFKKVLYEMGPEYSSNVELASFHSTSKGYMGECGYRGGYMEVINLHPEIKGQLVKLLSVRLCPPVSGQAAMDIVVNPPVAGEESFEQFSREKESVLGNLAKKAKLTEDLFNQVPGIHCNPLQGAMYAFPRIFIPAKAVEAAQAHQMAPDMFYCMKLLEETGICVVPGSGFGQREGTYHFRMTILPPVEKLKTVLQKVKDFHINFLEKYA
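Fluorescence of coupled pyruvate oxidase/HRP/Amplex Red system (50uM Amplex, 30 min, dark) reports pyruvate formed by GPT2. Enzyme reaction: 10ng/uL GPT2, 2mM L-alanine, 250uM a-KG, 30 min room temperature, pH 7.5; 50uM AOA control.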
NPR1 antag = Natriuretic polypeptide receptor (hNpr1) antagonism - Primary qHTS. 76,000 tested, 1.6% active. AID 1347048, 2019. HEK293 hNpr1 GloSensor cGMP, ANP-stimulated luminescence. Atrial natriuretic peptide receptor 1 (Homo sapiens), P16066. Potency, µM (titrated, usually from 46.3 µM), hits mostly inhibitors; calls by dose curve; note: nearly all actives have a fitted effect of over 60% in size
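HEK293 cells stably expressing human Npr1 and cGMP GloSensor pGS-40F, loaded 2 h with 2% GloSensor reagent, given compound 30 min at room temperature. Luminescence read before and 20 min after 0.1 nM hNppA.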
Of the large screens only hits and unclear results are named; the others gave an inactive call. Unless noted, calls come from the whole dose curve; as a rule, active = well fitted curve in the direction sought with a large enough effect; inconclusive = small, poorly fitted or top-dose-only effect, or another doubt; inactive = no such curve, though single readings can be large; an effect the other way counts as inactive or inconclusive.

CCc1nncn1C1CCN(C(=O)c2ccc(OC)cc2)CC1	none
O=C(NCCCc1ccccc1)c1nc2sccn2c1-c1ccc(C(F)(F)F)cc1	3T3 cytotox inconclusive, HEK cytotox inconclusive (no result: FLuc inh, NPR1 antag)
Cc1ccc(C(C)NC(=O)CN2C(=O)C3(CCNCC3)Nc3ccccc32)cc1 (stereo unspecified)	none
CCNc1ncc(C(=O)N2CCCC(Nc3ccc(OC)cc3)C2)cn1 (stereo unspecified)	none
COc1cccc(-c2ccc(NC(=O)C3CCCN(C(=O)CC(F)(F)F)C3)cc2)c1 (stereo unspecified)	FLuc inh inconclusive, 3T3 cytotox inconclusive, HEK cytotox inconclusive, NPR1 antag 15.8µM
COCCNC(=O)Cc1c[nH]c2ncc(-c3ccccc3C)cc12	3T3 cytotox inconclusive, HEK cytotox inconclusive
O=C1Cc2c(-c3ccc(N4CCOCC4)cc3)n[nH]c2CN1CCc1ccncc1	FLuc inh inconclusive, 3T3 cytotox 79µM
O=C(NC1CCCN(c2cc(-c3ccc(F)cc3)[nH]n2)C1)c1ccncc1 (stereo unspecified)	FLuc inh 40µM, HEK cytotox inconclusive
O=C(Nc1cnc(-c2ccccc2)nc1)c1ccccc1C(F)(F)F	FLuc inh inconclusive, HEK cytotox inconclusive
O=C(O)CC1CCCCN(Cc2ccccc2)C1=O (stereo unspecified)	none
Cn1cc(-c2cc3c(ccn3Cc3ccncc3)c(N3CCOCC3)n2)cn1	3T3 cytotox inconclusive
O=C(Cc1cccc(C(F)(F)F)c1)N1CCCc2ncc(C(=O)N3CCCC[C@@H]3Cc3ccccc3)cc21	3T3 cytotox inconclusive, HEK cytotox 79µM
CC(=O)c1cccc(NC(=O)O[C@@H]2CO[C@H]3[C@@H]2OC[C@@H]3NC(=O)Nc2ccccc2)c1	HEK cytotox inconclusive
COc1ccc2nc(C[C@@H]3C[C@@H](C(C)C)[C@H](CNC(=O)CCC(=O)O)C=C3C)[nH]c2c1	none
O=C(NC1CCCN(c2cc(-c3ccccc3)[nH]n2)C1)c1ccc2[nH]ccc2c1 (stereo unspecified)	FLuc inh 32µM, 3T3 cytotox inconclusive, HEK cytotox inconclusive
COc1cc(NC(=O)Cn2ccn3nc(-c4ccccc4)c(CO)c3c2=O)cc(OC)c1OC	3T3 cytotox inconclusive, HEK cytotox 32µM
COCCNC(=O)CC1=CSC2=NC(C)=C(C(=O)OC(C)C)C(c3ccc([N+](=O)[O-])cc3)N12 (stereo unspecified)	3T3 cytotox inconclusive, HEK cytotox inconclusive
Cc1cn2nc(C(=O)Nc3ccc4c(c3)OCO4)cc2c(N2CCCC2)n1	FLuc inh inconclusive
COc1ccccc1CNC(=O)C[C@@H]1CCNC[C@@H]1Cc1cc(C(C)(C)C)on1	3T3 cytotox 100µM, HEK cytotox 100µM
C#CCNC(=O)c1nc(-c2cc(Cl)cc(Cl)c2)c2ccccn12	HEK cytotox 63µM
COC(=O)CNC(=O)C1CCCN1Cc1cccc(-c2ccc(C)c(Cl)c2)c1 (stereo unspecified)	3T3 cytotox inconclusive, HEK cytotox 39.8µM (no result: FLuc inh, GPT2 inh, NPR1 antag)
O=C(c1ccccc1F)N1CCCC(c2nn(-c3ccc(F)cc3)c(=O)[nH]2)C1 (stereo unspecified)	none
c1ccc(COc2ccccc2CN2CCC3(CCNCC3)C2)cc1	3T3 cytotox 22µM, HEK cytotox 28µM
CNc1nccc(N2CCC(CC(=O)N3CCN(CCC#N)CC3)CC2)n1	HEK cytotox inconclusive
COc1ccc(-c2cccc(C(=O)N3CCN(C(=O)Nc4ccccc4)CC3)c2)nn1	none (no result: FLuc inh, GPT2 inh, NPR1 antag)
Cc1ccc(Nc2ccnc(N3CCC(C(=O)NCc4ccc5c(c4)OCO5)CC3)n2)cc1	3T3 cytotox 18µM, HEK cytotox inconclusive (no result: FLuc inh, NPR1 antag)
O=C(Cc1ccc(F)cc1)N1CCN(c2nccc(Nc3ccccc3Cl)n2)CC1	3T3 cytotox 28µM, HEK cytotox 40µM (no result: FLuc inh, NPR1 antag)
O=C(CCCc1cn[nH]c1)N1CCCC(CCc2c(F)cccc2F)C1 (stereo unspecified)	3T3 cytotox inconclusive, HEK cytotox 50µM
COc1ccc(Cl)cc1-c1ncc2c(n1)OCCN(c1ccccc1)C2=O	FLuc inh inconclusive, 3T3 cytotox 40µM
CN(Cc1ccccc1)C(=O)C1(c2ccc(NC(=O)C3CC3)cc2)CCCCC1	3T3 cytotox inconclusive, HEK cytotox 35µM
C[C@@H]1CCNC(=O)c2cc3ccc(C(=O)Nc4nc5ccccc5n4CCCN(C)C)cc3n21	none (no result: FLuc inh, 3T3 cytotox, HEK cytotox, NPR1 antag)
CN1CCC[C@H]1CCO[C@](C)(c1ccccc1)c1ccc(Cl)cc1	none (no result: FLuc inh, 3T3 cytotox, HEK cytotox, NPR1 antag)
O=C(NC1CCCN(c2cc(-c3ccccc3)[nH]n2)C1)c1cccc(Br)c1 (stereo unspecified)	3T3 cytotox inconclusive, HEK cytotox inconclusive
O=C(NC1CCN(Cc2ccc(-c3ccsc3)cc2)C1)c1ccc(F)cc1 (stereo unspecified)	3T3 cytotox inconclusive, HEK cytotox inconclusive (no result: FLuc inh, NPR1 antag)
O=C(C1CC(=O)N(c2n[nH]c3cccc(F)c23)C1)N1CCc2ccccc2C1 (stereo unspecified)	HEK cytotox inconclusive
C#CCNC(=O)c1nc(-c2ccc(Cl)cc2)c2ccccn12	FLuc inh 45µM, 3T3 cytotox inconclusive, HEK cytotox inconclusive
O=C(Nc1cccc(-c2nnc3n2CCCC3)c1)c1ccccc1Cl	none
O=C(NC1CCCCC1)N[C@H]1CCN2C(=O)c3cc(-c4cccs4)ccc3NC(=O)[C@H]12	3T3 cytotox inconclusive, HEK cytotox inconclusive
Fc1ccc(CN2CCN(C3CCNC3)CC2)cc1Cl (stereo unspecified)	none
COc1ccc(C(=O)N2CCCCCCN(C)C(=O)[C@@H]3CCC[C@@H]32)c(OC)c1	none
COc1ccc(C(=O)N2CCOCC3(CN(Cc4cc(C)cc(F)c4)C3)C2)cc1OC	3T3 cytotox inconclusive, HEK cytotox 8.9µM
CCn1cnnc1-c1nn(C)c2c1CN(C(=O)c1n[nH]c3ccccc13)CC2	none
CCOC(=O)C[C@@H]1C[C@@H](C(C)C)[C@H](CNS(=O)(=O)c2ccc(OC)cc2)C=C1C	3T3 cytotox inconclusive, HEK cytotox 40µM
COCc1cccc(-c2n[nH]c3c2CC(=O)N(Cc2ccc(OC)cc2)C3)c1	3T3 cytotox 25µM, HEK cytotox inconclusive
Cn1ncc2c(C(=O)NCc3cccc(C(F)(F)F)c3)cc(-c3ccsc3)nc21	3T3 cytotox inconclusive, HEK cytotox 28µM (no result: FLuc inh, NPR1 antag)

Screening data as filed in PubChem.
